34 molecules from PubChem BioAssay (Tox21) can be followed below.

Inconclusive results are not listed. Where a call stands in place of a potency, no number is given. A number with no mark means an inactive call. Activity calls are given as the source filed them. Calls come from the whole dose curve; as a rule, active = well fitted curve in the direction sought with a large enough effect in the repeat runs; inconclusive = weak or mixed curves; inactive = no such curve, though single readings can be large; an effect the other way counts as inactive or inconclusive.

The first experiment in a line: A CellTox Green Cytotoxicity Assay to monitor cytotoxicity in HEK293 cells - 16 hour (AID 1224888). Note: nearly all actives have a fitted effect of over 35% in size. The following applies: CellTox Green fluorescence; series mostly up to 76.8 µM. Summed up:
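Read-out: fluorescence of a cell-impermeant cyanine dye staining DNA of dead cells, proportional to cytotoxicity. HEK293, 600 cells/well with reagent, compound (23 nL DMSO) added after 5 h; reads at 0, 8, 16, 24, 32, 40 h.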
Take `COc1cc(/C=C/c2ccccc2)oc(=O)c1`: the Potency entry is “inactive”. In the case of `CCCCN(CCCC)CC(O)c1cc(Cl)cc2c1-c1ccc(Cl)cc1/C2=C/c1ccc(Cl)cc1` (centres undefined), the Potency entry is “inactive”. On to `CC/C=C\CCCCCO`, for which the Potency result was “inactive”.

Consider `OC12N=C(c3ccccc3)SC1Cc1cc(Cl)ccc12` (centres undefined), for which the Potency entry is “inactive”.

Consider `C#C[C@]1(OC(C)=O)CC[C@H]2[C@@H]3CCC4=C[C@@H](OC(C)=O)CC[C@@H]4[C@H]3CC[C@@]21C`, for which the Potency entry was “inactive”.

On to `C#C[C@]1(OC(C)=O)CC[C@H]2[C@@H]3CCC4=C/C(=N/O)CC[C@@H]4[C@H]3CC[C@@]21CC`, for which the Potency entry was “inactive”. On to `CC(C)=CCNc1ncnc2c1ncn2[C@@H]1O[C@H](CO)[C@@H](O)[C@H]1O`, for which the Potency result was “inactive”.

In the case of `COc1ccc2c(c1)c(CC(=O)OC/C=C(\C)CC/C=C(\C)CCC=C(C)C)c(C)n2C(=O)c1ccc(Cl)cc1`, the Potency result was “inactive”. As for `Cc1cc(-c2ccc(N=Nc3cc(S(=O)(=O)O)c4ccccc4c3N)c(C)c2)ccc1N=Nc1cc(S(=O)(=O)O)c2ccccc2c1N`, the Potency result was “inactive”. Consider `CCc1oc2ccccc2c1C(=O)c1cc(I)c(O)c(I)c1`, for which the Potency entry was “inactive”. Same read-out and setting: for `C=CC(=O)OCCOC(=O)C=C` the value was “inactive”; for `CCCCCCCCCCC[C@@H](C[C@@H]1OC(=O)[C@H]1CCCCCC)OC(=O)[C@H](CC(C)C)NC=O`, “inactive”. Still for that read-out and setting: with `[Cl][Pt-2]([Cl])([Cl])[Cl]` the entry was “inactive”. On to `CCCCC(CC)COC(=O)CCCCC(=O)OCc1ccccc1` (centres undefined), for which the Potency result is “inactive”. On to `C[Si](Cl)(c1ccccc1)c1ccccc1`, for which the Potency result is “inactive”. In the case of `O=C1CCc2ccc(OCCCCN3CCN(c4cccc(Cl)c4Cl)CC3)cc2N1`, the Potency result is “inactive”. With `CC[C@H](C)COC(=O)/C=C/c1ccc(N=Cc2ccc(OC)cc2)cc1`, the Potency entry was “inactive”.

Consider `CCCCCC(C)OC(=O)COc1ccc(Cl)c2cccnc12` (centres undefined), for which the Potency result was “inactive”.

Regarding `COC(=O)C1=C(C)NC(C)=C(C(=O)OCCN2CCN(C(c3ccccc3)c3ccccc3)CC2)C1c1cccc([N+](=O)[O-])c1` (centres undefined), the Potency result was “inactive”.

A short description of a further experiment: qHTS RealTime-Glo MT Cell Viability Assay in HepG2 cells - 0 hour (AID 1224889). Note: nearly all actives have a fitted effect of over 50% in size. The conditions noted are these: RealTime-Glo luminescence; series mostly up to 76.8 µM. Summed up:
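Compound treatment began 5 h after plating HepG2 cells (600/well) with NanoLuc luciferase and prosubstrate. Plates stayed at 37 C for 40 h; luminescence was captured at six time points, 0 h through 40 h.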
(In general: qHTS replaces the single test concentration by a dilution series.)
As to `O=C(O)CCN(C1(C(=O)NO)CCCC1)S(=O)(=O)c1ccc(Oc2ccc(F)cc2)cc1`, the Potency entry was “inactive”. On to `COc1cc(/C=C/c2ccccc2)oc(=O)c1`, for which the Potency entry is “inactive”. Still for that read-out and setting: with `CCCCN(CCCC)CC(O)c1cc(Cl)cc2c1-c1ccc(Cl)cc1/C2=C/c1ccc(Cl)cc1` (centres undefined) the entry was “inactive”. In the case of `CC/C=C\CCCCCO`, the Potency result is “inactive”. For `OC12N=C(c3ccccc3)SC1Cc1cc(Cl)ccc12` (centres undefined), the Potency entry is “inactive”. With `C#C[C@]1(OC(C)=O)CC[C@H]2[C@@H]3CCC4=C[C@@H](OC(C)=O)CC[C@@H]4[C@H]3CC[C@@]21C`, the Potency result is “inactive”. Consider `C/C=C/C=C/COC(=O)C(C)C`, for which the Potency result is “inactive”. `C#C[C@]1(OC(C)=O)CC[C@H]2[C@@H]3CCC4=C/C(=N/O)CC[C@@H]4[C@H]3CC[C@@]21CC`: the Potency entry is “inactive”. Turning to `Cc1cc(-c2ccc(N=Nc3cc(S(=O)(=O)O)c4ccccc4c3N)c(C)c2)ccc1N=Nc1cc(S(=O)(=O)O)c2ccccc2c1N`, the Potency result is “inactive”. Take `CCc1oc2ccccc2c1C(=O)c1cc(I)c(O)c(I)c1`: the Potency entry was “inactive”. On to `C=CC(=O)OCCOC(=O)C=C`, for which the Potency entry was “inactive”.

Consider `Cc1ccc(O)c(O)c1`, for which the Potency result was “inactive”. Still for that read-out and setting: with `CCCCCCCCCCC[C@@H](C[C@@H]1OC(=O)[C@H]1CCCCCC)OC(=O)[C@H](CC(C)C)NC=O` the entry was “inactive”; with `[Cl][Pt-2]([Cl])([Cl])[Cl]`, “inactive”. As for `COc1cccc(OC)c1C(=O)O`, the Potency result was “inactive”. Turning to `CN(C)[C@@H](CCOc1cccc2ccccc12)c1ccccc1`, the Potency result is “inactive”. Consider `COc1ccc2cc1Oc1ccc(cc1)C[C@H]1c3c(cc4c(c3Oc3cc5c(cc3OC)CCN(C)[C@@H]5C2)OCO4)CCN1C`, for which the Potency result was “inactive”. In the case of `CCCCC(CC)COC(=O)CCCCC(=O)OCc1ccccc1` (centres undefined), the Potency result was “inactive”. Take `C[Si](Cl)(c1ccccc1)c1ccccc1`: the Potency result is “inactive”. For `OCCN1CCN(CCCN2c3ccccc3Sc3ccc(C(F)(F)F)cc32)CC1`, the Potency entry is “inactive”.

For the molecule `Cl[Si](Cl)(c1ccccc1)c1ccccc1`, the Potency entry is “inactive”.

In the case of `CC1(C)CCC[C@]2(C)[C@H]3CCO[C@]3(C)CC[C@@H]12`, the Potency result was “inactive”.

On to `COc1ccc(NC(=O)CC(C)=O)cc1`, for which the Potency result was “inactive”.

Consider `O=C1CCc2ccc(OCCCCN3CCN(c4cccc(Cl)c4Cl)CC3)cc2N1`, for which the Potency result is “inactive”. `O=C(c1ccc(O)c(O)c1)c1ccc(O)cc1O`: the Potency entry was “inactive”. On to `CC(N=C(NC#N)Nc1ccncc1)C(C)(C)C` (centres undefined), for which the Potency result was “inactive”. The same measure, in the same setting: for `O=C(/C=C/c1ccccc1)OC/C=C/c1ccccc1` the value was “inactive”. As to `CC[C@H](C)COC(=O)/C=C/c1ccc(N=Cc2ccc(OC)cc2)cc1`, the Potency result was “inactive”. For `Sc1nc2ccccc2s1`, the Potency entry is “inactive”. As to `O=C(O)CN(CCN(CC(=O)O)CC(=O)O)CC(=O)O`, the activity change, negative = cytotoxicity is -5.49% [at 2.72 µM].
